The supplement of paper PMC10849652
Of roughly 7,900 targets only a part is listed; those with a hit were picked by preference. About 0.6% of all pairs of compound and target were hits.

Key:
Experiment in all cases: log2 fold change, soluble protein after heating vs DMSO (PISA); higher = thermal stabilisation; K562 cells, 10 uM, 30 min; active = over 0.2 and 3.5 SD of the protein, either way, in both replicates (recomputed)
[1] = compound: C1=CC=C(C=C1)[C@H](COC2=CC3=C(C=C2)NC(=O)N3)NC(=O)C4=CC=CN(C4=O)CC5=CC(=C(C=C5)F)F
Method in brief: (§1)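 K562 cells at 2×10^6 cells/mL were exposed to 10 μM compound for 30 min, then aliquots were heated for 3 min across 48°C-58°C, pooled, and extracted in PBS containing 0.5% NP-40 at 4°C. The supernatant after 21,000xg for 90 min was taken as soluble protein and measured by TMTpro 16plex LC-MS/MS with channel sums equalised. Thermal stability is reported relative to control samples, with values from duplicates. Fold changes are given on a log2 scale.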

[2] = compound: CC1=C(SC2=C1C(=N[C@H](C3=NN=C(N32)C)CC(=O)N)C4=CC=C(C=C4)Cl)C
Method in brief: as §1

[3] = compound: CC1=C2C(=CC=C1)N=C(N(C2=O)C3=CC=CC=C3C)CN4C=NC5=C(N=CN=C54)N
Method in brief: as §1

[4] = compound: Cc1sc2c(c1C)C(c1ccc(Cl)cc1)=N[C@@H](CC(=O)OC(C)(C)C)c1nnc(C)n1-2
Method in brief: as §1

[5] = compound: c1ccc([C@@H]2C[C@H]2NC2CCNCC2)cc1
Method in brief: as §1

Measured: log2 fold change

SART3, A0A499FI31
inactive: [1] -0.008 | [2] 0.015 | [3] 0.056 | [4] -0.08 | [5] -0.006

SLC12A5 (UniProt Q9H2X9)
inactive: [1] 0.102 | [2] 0.099 | [3] 0.066 | [4] -0.064 | [5] 0.055

RPS18 (UniProt P62269)
inactive: [1] 0.088 | [2] -0.125 | [3] -0.04 | [4] 0.099 | [5] 0.004

SEC24A (UniProt O95486)
inactive: [1] -0.022 | [2] 0.02 | [3] 0.014 | [4] -0.027 | [5] -0.021

RPS4X (UniProt P62701)
inactive: [1] 0.105 | [2] -0.255 | [3] -0.232 | [4] 0.148 | [5] 0.001

RRAGB (UniProt Q5VZM2)
Sequence of UniProt Q5VZM2 (Q5VZM2 whole entry, looked up): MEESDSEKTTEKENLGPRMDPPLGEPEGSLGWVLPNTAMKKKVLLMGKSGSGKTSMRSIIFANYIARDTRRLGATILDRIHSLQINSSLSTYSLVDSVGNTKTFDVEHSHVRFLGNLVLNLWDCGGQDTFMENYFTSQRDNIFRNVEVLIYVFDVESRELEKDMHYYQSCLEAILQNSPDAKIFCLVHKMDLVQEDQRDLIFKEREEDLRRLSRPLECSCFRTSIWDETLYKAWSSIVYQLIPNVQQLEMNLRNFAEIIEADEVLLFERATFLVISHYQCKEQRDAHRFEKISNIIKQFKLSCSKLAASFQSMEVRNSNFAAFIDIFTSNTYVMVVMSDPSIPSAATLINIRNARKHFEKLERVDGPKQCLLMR
inactive: [1] 0.046 | [2] -0.028 | [3] -0.088 | [4] -0.01 | [5] 0.02

SCPEP1 (UniProt Q9HB40)
inactive: [1] 0.006 | [2] -0.006 | [3] -0.001 | [4] 0.007 | [5] -0.007

RPS13 (UniProt P62277)
inactive: [1] 0.142 | [2] -0.234 | [3] -0.246 | [4] 0.213 | [5] 0

RPRD1B (UniProt Q9NQG5)
inactive: [1] -0.006 | [2] 0.06 | [3] 0.043 | [4] 0.009 | [5] 0.014

SCAMP2 (UniProt O15127)
Sequence of UniProt O15127 (O15127 whole entry, looked up): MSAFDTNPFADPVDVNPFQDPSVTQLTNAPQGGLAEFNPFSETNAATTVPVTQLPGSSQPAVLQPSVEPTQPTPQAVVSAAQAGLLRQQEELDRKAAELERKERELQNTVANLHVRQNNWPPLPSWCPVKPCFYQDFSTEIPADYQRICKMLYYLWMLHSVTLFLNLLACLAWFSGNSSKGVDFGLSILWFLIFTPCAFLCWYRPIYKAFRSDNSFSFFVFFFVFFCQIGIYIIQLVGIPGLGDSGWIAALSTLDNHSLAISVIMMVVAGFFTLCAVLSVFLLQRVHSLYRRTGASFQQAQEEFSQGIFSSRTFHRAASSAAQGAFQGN
inactive: [1] 0.061 | [2] 0.026 | [3] -0.041 | [4] -0.105 | [5] -0.048

REL (UniProt Q04864)
inactive: [1] 0.058 | [2] 0.048 | [3] 0.046 | [4] 0.037 | [5] 0.065

RALY (UniProt Q9UKM9)
inactive: [1] 0.102 | [2] -0.379 | [3] -0.243 | [4] 0.031 | [5] 0.003

RDH11 (UniProt Q8TC12)
inactive: [1] 0.258 | [2] 0.06 | [3] 0.266 | [4] 0.115 | [5] -0.058

RARS2 (UniProt Q5T160)
Sequence of UniProt Q5T160 (Q5T160 whole entry, looked up): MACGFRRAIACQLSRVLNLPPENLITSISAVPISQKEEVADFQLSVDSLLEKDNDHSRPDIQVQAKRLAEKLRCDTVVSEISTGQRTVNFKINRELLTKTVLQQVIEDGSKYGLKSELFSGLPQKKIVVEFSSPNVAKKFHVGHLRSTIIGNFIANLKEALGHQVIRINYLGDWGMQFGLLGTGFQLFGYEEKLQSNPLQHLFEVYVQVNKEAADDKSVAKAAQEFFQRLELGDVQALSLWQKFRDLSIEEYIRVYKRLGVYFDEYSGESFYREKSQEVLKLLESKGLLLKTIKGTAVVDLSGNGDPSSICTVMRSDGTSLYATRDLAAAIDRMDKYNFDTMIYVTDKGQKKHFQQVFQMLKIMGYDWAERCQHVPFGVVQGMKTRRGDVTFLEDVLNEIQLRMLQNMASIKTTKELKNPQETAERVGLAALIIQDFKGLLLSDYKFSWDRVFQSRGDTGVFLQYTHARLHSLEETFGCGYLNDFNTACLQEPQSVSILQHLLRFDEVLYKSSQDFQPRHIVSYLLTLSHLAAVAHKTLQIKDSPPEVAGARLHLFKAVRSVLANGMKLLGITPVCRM
inactive: [1] 0.021 | [2] 0.046 | [3] 0.044 | [4] -0.026 | [5] -0.007

RAB3D (UniProt O95716)
inactive: [1] 0.023 | [2] -0.105 | [3] 0.007 | [4] -0.082 | [5] 0.201

RRP36 (UniProt Q96EU6)
inactive: [1] 0.119 | [2] -0.266 | [3] -0.228 | [4] 0.245 | [5] 0.019

SAAL1 (UniProt Q96ER3)
inactive: [1] -0.054 | [2] 0.03 | [3] 0.046 | [4] 0.109 | [5] -0.043

RIC8A isoform 3 (UniProt Q9NPQ8)
inactive: [1] -0.033 | [2] 0.02 | [3] 0.015 | [4] -0.041 | [5] -0.094

RHEB (UniProt Q15382)
inactive: [1] 0.008 | [2] 0.04 | [3] 0.055 | [4] -0.048 | [5] -0.001

RTN4IP1 (UniProt Q8WWV3)
inactive: [1] 0 | [2] 0.07 | [4] -0.051 | [5] -0.108
active: [3] 0.999

RAB3IL1 (UniProt E9PK89)
inactive: [1] 0.05 | [2] 0.259 | [3] -0.107 | [4] 0.15 | [5] -0.136

RBIS (UniProt Q8N0T1)
Sequence of UniProt Q8N0T1 (Q8N0T1 whole entry, looked up): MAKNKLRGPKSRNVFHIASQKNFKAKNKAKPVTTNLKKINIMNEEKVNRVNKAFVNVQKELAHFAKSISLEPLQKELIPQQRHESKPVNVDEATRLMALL
inactive: [1] 0.035 | [2] -0.034 | [3] -0.02 | [4] 0.101 | [5] 0

RPS27A (UniProt P62979)
inactive: [1] 0.076 | [2] -0.111 | [3] -0.281 | [4] 0.108 | [5] -0.025

SELENOH (UniProt Q8IZQ5)
Sequence of UniProt Q8IZQ5 (Q8IZQ5 whole entry, looked up): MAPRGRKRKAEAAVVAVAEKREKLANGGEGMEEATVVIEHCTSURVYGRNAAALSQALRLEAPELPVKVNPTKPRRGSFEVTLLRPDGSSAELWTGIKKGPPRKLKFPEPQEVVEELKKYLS
inactive: [1] 0.049 | [2] -0.107 | [3] -0.258 | [4] -0.028 | [5] 0.08

RPS12 (UniProt P25398)
inactive: [1] 0.032 | [2] -0.092 | [3] -0.066 | [4] 0.011 | [5] -0.019

RAPGEF4 (UniProt Q8WZA2)
inactive: [1] -0.038 | [2] 0.152 | [3] 0.268 | [4] -0.028 | [5] -0.176

SEPTIN5 (UniProt G3XAH0)
inactive: [1] 0.002 | [2] -0.014 | [3] 0.061 | [4] -0.043 | [5] -0.031

RPL38 (UniProt P63173)
inactive: [1] 0.012 | [2] -0.03 | [3] -0.046 | [4] 0.053 | [5] 0.013

RAF1 isoform 2 (UniProt P04049)
inactive: [1] -0.08 | [2] 0.201 | [3] 0.222 | [4] -0.07 | [5] -0.105

RNPS1 (UniProt Q15287)
inactive: [1] -0.019 | [2] 0.001 | [3] 0.032 | [4] 0.119 | [5] 0.061

SH3GLB2 (UniProt Q9NR46)
inactive: [1] -0.029 | [2] 0.064 | [3] 0.029 | [4] 0.004 | [5] -0.063

RNF185 (UniProt Q96GF1)
inactive: [1] -0.157 | [2] 0 | [3] 0.006 | [4] 0.104 | [5] -0.168

RGS10 (UniProt O43665)
inactive: [1] 0.014 | [2] 0.042 | [3] -0.035 | [4] -0.022 | [5] -0.058

SCLT1 (UniProt Q96NL6)
inactive: [1] 0.078 | [2] 0.215 | [3] 0.222 | [4] 0.001 | [5] -0.039

SCO2 (UniProt O43819)
inactive: [1] -0.03 | [2] -0.108 | [3] -0.041 | [4] -0.098 | [5] 0.023

RAB8B (UniProt Q92930)
inactive: [1] 0.004 | [2] -0.006 | [3] -0.222 | [4] 0.033 | [5] -0.062

RBM4 (UniProt Q9BWF3)
Sequence of UniProt Q9BWF3 (Q9BWF3 whole entry, looked up): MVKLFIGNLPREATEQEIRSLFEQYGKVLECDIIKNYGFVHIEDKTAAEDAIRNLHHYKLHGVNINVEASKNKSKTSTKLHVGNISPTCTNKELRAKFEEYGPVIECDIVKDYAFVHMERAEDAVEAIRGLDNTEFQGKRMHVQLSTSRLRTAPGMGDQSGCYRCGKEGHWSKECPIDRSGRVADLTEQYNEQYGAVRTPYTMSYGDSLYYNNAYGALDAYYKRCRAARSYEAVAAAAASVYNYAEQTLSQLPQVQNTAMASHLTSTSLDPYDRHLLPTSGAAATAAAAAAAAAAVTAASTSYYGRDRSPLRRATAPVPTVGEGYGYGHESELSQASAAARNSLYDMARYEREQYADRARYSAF
inactive: [1] -0.029 | [2] -0.074 | [3] -0.011 | [4] 0.009 | [5] 0.073

SLC12A9 (UniProt Q9BXP2)
inactive: [1] 0.013 | [2] -0.002 | [3] 0.014 | [4] -0.035 | [5] 0.028

RPS21 (UniProt P63220)
inactive: [1] -0.008 | [2] -0.047 | [3] 0.028 | [4] 0.017 | [5] 0.02

SESN2 (UniProt P58004)
inactive: [1] -0.03 | [2] -0.031 | [3] 0.067 | [4] 0.066 | [5] -0.028

RBBP6 (UniProt Q7Z6E9)
inactive: [1] 0.094 | [2] 0.119 | [3] -0.017 | [4] 0.066 | [5] -0.32

RDH13 (UniProt Q8NBN7)
inactive: [1] -0.013 | [2] 0.052 | [3] 0.032 | [4] 0.013 | [5] -0.062

RBM33 (UniProt Q96EV2)
Sequence of UniProt Q96EV2 (Q96EV2 whole entry, looked up): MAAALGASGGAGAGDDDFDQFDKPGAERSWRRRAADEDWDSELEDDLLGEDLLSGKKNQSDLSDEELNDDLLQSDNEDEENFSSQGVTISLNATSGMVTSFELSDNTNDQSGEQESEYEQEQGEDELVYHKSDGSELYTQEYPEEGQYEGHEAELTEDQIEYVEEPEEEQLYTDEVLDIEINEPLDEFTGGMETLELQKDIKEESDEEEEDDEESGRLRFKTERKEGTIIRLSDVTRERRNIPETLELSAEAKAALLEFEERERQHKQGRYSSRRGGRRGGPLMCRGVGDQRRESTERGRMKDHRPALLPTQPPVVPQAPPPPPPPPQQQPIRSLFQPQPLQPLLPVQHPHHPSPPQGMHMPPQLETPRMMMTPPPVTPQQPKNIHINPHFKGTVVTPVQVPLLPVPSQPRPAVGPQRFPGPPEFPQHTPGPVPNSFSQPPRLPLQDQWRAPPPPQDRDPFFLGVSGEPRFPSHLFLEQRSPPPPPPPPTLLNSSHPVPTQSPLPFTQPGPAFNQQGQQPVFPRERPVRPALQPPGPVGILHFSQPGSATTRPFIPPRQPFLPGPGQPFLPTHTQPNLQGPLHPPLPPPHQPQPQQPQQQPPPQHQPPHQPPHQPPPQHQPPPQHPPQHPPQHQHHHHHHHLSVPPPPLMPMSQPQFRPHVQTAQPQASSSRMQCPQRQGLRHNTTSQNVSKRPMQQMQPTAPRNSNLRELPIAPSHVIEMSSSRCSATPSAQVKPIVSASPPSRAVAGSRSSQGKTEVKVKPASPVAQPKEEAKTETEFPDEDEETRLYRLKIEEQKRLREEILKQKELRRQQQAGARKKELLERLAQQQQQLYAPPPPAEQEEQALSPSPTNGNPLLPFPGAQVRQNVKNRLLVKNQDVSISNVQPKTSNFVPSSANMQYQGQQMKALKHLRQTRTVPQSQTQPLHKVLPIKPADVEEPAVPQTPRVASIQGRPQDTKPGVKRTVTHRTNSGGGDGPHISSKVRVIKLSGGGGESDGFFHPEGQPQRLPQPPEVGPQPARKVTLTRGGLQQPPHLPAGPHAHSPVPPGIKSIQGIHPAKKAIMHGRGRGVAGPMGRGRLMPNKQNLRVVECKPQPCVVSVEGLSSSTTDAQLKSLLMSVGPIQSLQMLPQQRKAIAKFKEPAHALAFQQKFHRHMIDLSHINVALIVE
inactive: [1] 0.002 | [2] -0.018 | [3] 0.029 | [4] -0.004 | [5] 0.012

RRAS2 isoform 4 (UniProt P62070)
inactive: [1] 0.045 | [2] -0.017 | [3] -0.062 | [4] -0.03 | [5] 0.011

RCN3 (UniProt Q96D15)
inactive: [1] 0.016 | [2] 0.032 | [3] -0.061 | [4] -0.01 | [5] 0.023

RABGGTA (UniProt Q92696)
inactive: [1] -0.105 | [2] 0.084 | [3] 0.035 | [4] 0.014 | [5] -0.024

SHCBP1 (UniProt Q8NEM2)
inactive: [1] 0.018 | [2] -0.176 | [3] 0.138 | [4] -0.089 | [5] -0.056

RAP1GDS1 isoform 5 (UniProt P52306)
inactive: [1] -0.093 | [2] -0.01 | [3] 0.119 | [4] -0.001 | [5] -0.009

RIOK3 (UniProt O14730)
Sequence of UniProt O14730 (O14730 whole entry, looked up): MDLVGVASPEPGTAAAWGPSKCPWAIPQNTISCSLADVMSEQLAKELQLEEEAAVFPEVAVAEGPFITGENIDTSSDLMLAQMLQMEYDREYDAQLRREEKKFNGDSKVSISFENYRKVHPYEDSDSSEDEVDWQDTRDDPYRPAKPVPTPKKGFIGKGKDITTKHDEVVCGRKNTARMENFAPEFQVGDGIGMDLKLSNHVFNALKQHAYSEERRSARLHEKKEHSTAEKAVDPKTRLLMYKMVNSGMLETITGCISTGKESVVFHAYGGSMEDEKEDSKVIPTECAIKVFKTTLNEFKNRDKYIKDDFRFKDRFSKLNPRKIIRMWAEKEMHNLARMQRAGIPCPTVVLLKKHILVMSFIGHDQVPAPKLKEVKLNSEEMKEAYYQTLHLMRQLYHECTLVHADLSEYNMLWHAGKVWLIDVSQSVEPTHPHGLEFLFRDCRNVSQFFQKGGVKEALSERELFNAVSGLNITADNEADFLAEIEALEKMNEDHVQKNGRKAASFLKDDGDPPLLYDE
inactive: [1] -0.015 | [2] -0.008 | [3] -0.016 | [4] -0.008 | [5] 0.024

SERPINA7 (UniProt P05543)
inactive: [1] -0.014 | [2] -0.001 | [3] 0.1 | [4] 0.12 | [5] 0.128

RCC1 isoform 2 (UniProt P18754)
inactive: [1] -0.175 | [2] 0.096 | [3] 0.176 | [4] 0.012 | [5] -0.058

RSF1 (UniProt Q96T23)
Sequence of UniProt Q96T23 (Q96T23 whole entry, looked up): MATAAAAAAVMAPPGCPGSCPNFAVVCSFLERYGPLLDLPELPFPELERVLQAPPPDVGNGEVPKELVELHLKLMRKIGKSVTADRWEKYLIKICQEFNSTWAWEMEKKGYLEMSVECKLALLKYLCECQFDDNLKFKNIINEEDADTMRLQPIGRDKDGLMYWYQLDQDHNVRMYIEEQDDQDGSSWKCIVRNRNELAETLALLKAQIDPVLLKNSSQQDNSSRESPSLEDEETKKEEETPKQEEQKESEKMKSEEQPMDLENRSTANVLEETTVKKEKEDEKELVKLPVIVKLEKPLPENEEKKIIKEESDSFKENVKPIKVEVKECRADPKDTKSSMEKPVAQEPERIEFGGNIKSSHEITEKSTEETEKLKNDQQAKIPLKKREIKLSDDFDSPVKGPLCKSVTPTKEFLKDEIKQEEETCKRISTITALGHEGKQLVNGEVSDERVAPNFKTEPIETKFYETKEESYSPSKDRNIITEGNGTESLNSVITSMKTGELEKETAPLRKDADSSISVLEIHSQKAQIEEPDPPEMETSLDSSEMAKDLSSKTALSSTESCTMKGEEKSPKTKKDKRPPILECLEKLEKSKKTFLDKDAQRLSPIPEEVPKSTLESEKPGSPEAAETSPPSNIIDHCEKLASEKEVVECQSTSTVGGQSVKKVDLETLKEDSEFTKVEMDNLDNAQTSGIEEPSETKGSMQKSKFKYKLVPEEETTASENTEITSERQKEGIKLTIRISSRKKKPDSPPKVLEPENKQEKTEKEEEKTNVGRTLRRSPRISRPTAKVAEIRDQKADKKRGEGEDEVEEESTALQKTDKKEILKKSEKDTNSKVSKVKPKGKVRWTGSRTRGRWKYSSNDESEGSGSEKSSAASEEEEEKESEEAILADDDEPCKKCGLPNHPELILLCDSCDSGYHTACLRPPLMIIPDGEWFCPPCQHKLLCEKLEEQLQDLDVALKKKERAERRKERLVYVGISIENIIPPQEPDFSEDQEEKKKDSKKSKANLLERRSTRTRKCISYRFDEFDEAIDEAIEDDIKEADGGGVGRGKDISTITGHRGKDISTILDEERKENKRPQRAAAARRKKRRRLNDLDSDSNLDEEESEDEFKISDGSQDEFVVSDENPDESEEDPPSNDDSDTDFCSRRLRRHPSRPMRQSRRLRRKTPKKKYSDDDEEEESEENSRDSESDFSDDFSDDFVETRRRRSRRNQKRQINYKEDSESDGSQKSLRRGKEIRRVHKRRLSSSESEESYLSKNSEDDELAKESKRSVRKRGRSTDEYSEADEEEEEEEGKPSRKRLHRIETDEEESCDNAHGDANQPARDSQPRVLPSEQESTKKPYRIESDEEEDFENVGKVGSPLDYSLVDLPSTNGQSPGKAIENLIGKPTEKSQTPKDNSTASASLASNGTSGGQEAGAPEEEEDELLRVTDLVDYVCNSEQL
inactive: [1] -0.102 | [2] 0.091 | [3] 0.096 | [4] -0.061 | [5] -0.018

RSRC2 (UniProt Q7L4I2)
inactive: [1] 0.034 | [2] 0 | [3] -0.045 | [4] 0.022 | [5] 0.085
